# Source: PubChem BioAssay
# The list is not random: actives were taken first. Their share in the collection is about 1.6%.
# KCNQ2 inh: rat KCNQ2 potassium channel inhibitors, primary screen, cell-based, CHO-K1, FluxOR thallium flux, B-score; Potassium voltage-gated channel subfamily KQT member 2 (Rattus norvegicus), O88943; 20 min; active compounds read low; B-score at 10 µM; hit rate 1.1% among 310,000;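 active = fluorescence ratio B-score at most minus 3 library SDs, with starting brightness B-score within 2 library SDs, cut at about -5.5 in these data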
# KCNQ2 pot: potentiators of rat KCNQ2 potassium channel | AID 2239, 2010 | CHO-K1 KCNQ2, FluxOR thallium flux fluorescence; active compounds read high | Potassium voltage-gated channel subfamily KQT member 2 (Rattus norvegicus), O88943 | B-score at 10 µM | hit rate 0.54% among 310,000;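 active = fluorescence ratio B-score at least 3 SD of library B-scores, with initial fluorescence B-score within 3 of them, cut at about 5.3 in these data; same plate scores as AID 2156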;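 also: B-score of peak minus minimum over baseline fluorescence ratio after K+ and Tl+ stimulus; positive B-score means potentiation of KCNQ2 with more thallium influx and brighter signal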
# KCNQ2 block conf: rat KCNQ2 potassium channel inhibitors, confirmation, cell-based, thallium flux; shares compounds with KCNQ2 inh; KCNQ2-expressing cells, inhibition; active compounds read low; activity change, negative = inhibition, % at 10 µM; hit rate 57% among 1,000; AID 493025, 2011;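 also: 0% = vehicle wells and values are ratio percent relative to vehicle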
# KCNQ1 spec: human KCNQ1 channel inhibition, counter-screen for KCNQ2 inhibitor project, cell-based, FluxOR thallium flux. hit rate 15% among 1,000. KCNQ1-expressing cells, FluxOR thallium flux fluorescence; active compounds read low. activity change, negative = inhibition, % at 10 µM. shares compounds with KCNQ2 inh;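 active = activity change at least 3 SD of negative controls below their mean in both duplicate wells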;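 also: CHO cells stably transfected with KCNQ1 and depolarized by potassium stimulus; peak minus minimum fluorescence over baseline after thallium addition; 0% = vehicle negative control and -100% = blank without thallium stimulus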
# Target sequence (P51787 whole entry, looked up): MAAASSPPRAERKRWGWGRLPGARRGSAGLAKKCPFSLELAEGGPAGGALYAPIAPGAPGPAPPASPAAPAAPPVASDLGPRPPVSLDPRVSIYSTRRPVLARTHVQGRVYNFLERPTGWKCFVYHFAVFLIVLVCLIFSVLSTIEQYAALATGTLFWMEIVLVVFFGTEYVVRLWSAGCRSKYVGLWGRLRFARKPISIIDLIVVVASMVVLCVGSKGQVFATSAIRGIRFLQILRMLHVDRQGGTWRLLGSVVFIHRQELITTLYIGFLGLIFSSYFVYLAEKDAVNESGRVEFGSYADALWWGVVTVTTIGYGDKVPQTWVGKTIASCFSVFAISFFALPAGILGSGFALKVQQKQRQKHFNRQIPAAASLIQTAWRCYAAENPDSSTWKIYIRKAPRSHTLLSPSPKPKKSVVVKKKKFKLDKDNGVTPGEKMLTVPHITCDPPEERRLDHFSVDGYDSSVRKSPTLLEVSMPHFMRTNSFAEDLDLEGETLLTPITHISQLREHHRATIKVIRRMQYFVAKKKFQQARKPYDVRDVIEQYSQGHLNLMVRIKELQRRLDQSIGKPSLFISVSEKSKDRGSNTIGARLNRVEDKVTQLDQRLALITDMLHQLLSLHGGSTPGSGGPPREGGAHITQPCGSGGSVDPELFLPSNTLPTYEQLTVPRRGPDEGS
# CHO parental ctr: thallium flux change in parental CHO cells, counter-screen for KCNQ2 inhibitor project | hit rate 14% among 1,000 | activity change, % at 10 µM | active compounds read low | shares compounds with KCNQ2 inh;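 also: 0% = vehicle negative controls with stimulus buffer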
# KCNQ2 patch conf: rat KCNQ2 channel inhibitors, confirmation, cell-based, automated patch clamp, single concentration. calls only at 10 µM. shares compounds with KCNQ2 inh. hit rate 49% among 550. KCNQ2-expressing cells, automated patch clamp current. AID 588531, 2011
# An asterisk follows results filed as active; i = inactive; / = no result shown; + = active, no number. Unless noted, no rule for the calls is given here.
SMILES,KCNQ2 inh,KCNQ2 pot,KCNQ2 block conf,KCNQ1 spec,CHO parental ctr,others
Cc1cc(OCc2cc(C(=O)N(C)Cc3ccccn3)no2)cc(C)c1Cl,i,/,/,/,/,
CN(C(=O)c1nn(C)c2c1CSc1ccccc1-2)c1ccccc1Cl,-6.7*,-6.7,-37%*,-40%*,-34%*,KCNQ2 patch conf=i
O=c1c2ccccc2sn1-c1ccccc1,i,/,/,/,/,
COC(=O)C1=C(C)C(c2ccc(OC)cc2OC)NC(=O)N1 (stereo not given),i,/,/,/,/,
COc1ccc(CNC(=O)C(c2cccs2)N(Cc2ccco2)C(=O)Cc2cccs2)cc1 (stereo not given),-14*,-14,-29%*,i,i,KCNQ2 patch conf=+
O=C1c2ccccc2S(=O)(=O)c2cc(C(=O)N(c3ccccn3)c3ccccn3)ccc21,i,/,/,/,/,
Cc1ccc(S(=O)(=O)N(C)c2ccc(C(=O)NCC(c3cccs3)N3CCOCC3)cc2)cc1 (stereo not given),i,/,/,/,/,
Cc1ccccc1-n1nnnc1SC(C)C(=O)NC1CCCc2ccccc21 (stereo not given),-8.8*,-8.8,-37%*,-38%*,-31%*,KCNQ2 patch conf=+
CCCCCCCC[n+]1cccc2c3ccccc3ccc21,i,0.04,/,/,/,
COc1ccccc1NC(=S)NCCSc1ccc(Cl)cc1,i,/,/,/,/,
COc1ccc(/C=C(\C#N)C(=O)OCC(=O)Nc2ccc(-c3nc4ccc(C)cc4s3)cc2)cc1,i,/,/,/,/,
CCc1nc2ccc(C(=O)NCCCN3CCN(c4ccccc4F)CC3)cc2nc1CC,i,0.03,/,/,/,
CCOC(=O)c1c(NC(=O)c2ccccc2C(=O)O)sc2c1CCC2,i,1.7,/,/,/,
COC(=O)c1ccc(NC(=O)c2cccc(C)c2[N+](=O)[O-])cc1,i,0.93,/,/,/,
CCCSc1nc(NCc2ccco2)c2c3c(sc2n1)COC(C)(C)C3,-9.8*,-9.8,i,i,i,
Cc1ccc(C(=O)NCC(c2ccco2)N2CCOCC2)cc1 (stereo not given),i,1.6,/,/,/,
O=C(CCCn1c(=S)[nH]c2ccccc2c1=O)NCCSCc1ccccc1,i,/,/,/,/,
COc1ccccc1CN(C)C(=O)c1cnc(C)cn1,i,0.37,/,/,/,
Cc1ccc(-c2nn(-c3ccccc3)cc2CN(Cc2ccccc2)C(=O)c2ccco2)o1,-15*,-15,-47%*,-48%*,-50%*,KCNQ2 patch conf=i
Cc1ccccc1-c1nnc(SCc2ccc(F)cc2)o1,-9.1*,-9.1,i,i,i,
Cc1ccccc1OCC(O)CN1CCN(CCN2C(=O)c3cccc4cccc(c34)C2=O)CC1 (stereo not given),i,/,/,/,/,
CCOc1cc(CNCCc2ccc(S(N)(=O)=O)cc2)cc(Cl)c1OCc1ccccc1,-9.4*,-9.4,-30%*,i,i,KCNQ2 patch conf=i
COc1cccc(NC(=O)CSc2nc3c(sc4ccccc43)c(=O)n2CCN(C)C)c1,i,0.49,/,/,/,
Cc1ccc(CN2CCN(/N=C/c3ccc(C)s3)CC2)c(C)c1,-7.9*,-7.9,i,i,i,
Cc1ccc(-c2cc(C(=O)N3CC(C)OC(C)C3)c3ccccc3n2)o1 (stereo not given),-11*,-11,-33%*,i,i,KCNQ2 patch conf=+
SMILES,KCNQ2 inh,KCNQ2 pot,KCNQ2 block conf,KCNQ1 spec,CHO parental ctr,others
Cc1cc(OCC(=O)NCc2ccncc2)ccc1Cl,i,0.54,/,/,/,
Clc1ccc(-c2nnc(-c3ccccc3)c(-c3c[nH]c4ccccc34)n2)cc1,i,1.1,/,/,/,
COc1cc(COCC(O)CN2CCc3ccccc3C2)cc(OC)c1OC (stereo not given),i,0.05,/,/,/,
O=C(CNC(=O)c1ccc(Br)o1)NNC(=O)c1ccccc1O,i,/,/,/,/,
O=C(c1ccco1)c1coc2c1cc(O)c1ccccc12,i,0.78,/,/,/,
CCOc1ccc(CCNC(=O)COC(=O)c2ccc(C)c([N+](=O)[O-])c2)cc1OCC,i,2.1,/,/,/,
CC(C)CCn1c(SCC(=O)NC2CCS(=O)(=O)C2)nc2cc(Cl)ccc2c1=O (stereo not given),i,/,/,/,/,
COC(=O)NN1C(=O)C(c2ccccc2)=C(c2ccc(Cl)cc2)C1=O,-8.8*,-8.8,i,i,i,
Cc1cc(C)n(C(=O)c2c([N+](=O)[O-])c(C)nn2C)n1,i,0.67,/,/,/,
CCOC(=O)c1cnc(-n2nc(C)cc2C)nc1NC1CCCCC1,-8.9*,-8.9,-33%*,i,i,KCNQ2 patch conf=+
Cc1ccc(C2=NOC(C)(c3nnc(-c4cccc(Cl)c4)o3)C2)cc1 (stereo not given),i,/,/,/,/,
O=C(NCC1OCCCN1S(=O)(=O)c1cc(F)ccc1F)C(=O)NC1CCCCCC1 (stereo not given),i,/,/,/,/,
CCS(=O)(=O)N1CCC(C(=O)NCc2cccc(OC)c2)CC1,i,0.09,/,/,/,
CCN1CCc2nc3ccccc3c(C(=O)Nc3ccc(F)cc3)c2C1,-9.4*,-9.4,i,i,i,
COc1cc(C(=O)Nc2cc(-c3ccccc3)[nH]n2)cc(OC)c1OC,-6.6*,-6.6,-25%*,i,i,KCNQ2 patch conf=i
Cc1ccc2cc(C(c3nnnn3C3CCCC3)N3CCN(c4ccc(F)cc4)CC3)c(=O)[nH]c2c1 (stereo not given),i,/,/,/,/,
Cc1ccc(N2CCN(c3ncccc3[N+](=O)[O-])CC2)c(C)c1,i,/,/,/,/,
O=C(CCCc1ccccc1)NCc1ccccc1Cl,i,/,/,/,/,
O=C(Cc1ccccc1)Nc1ccc(N2CCCC2)cc1,i,1.8,/,/,/,
Cc1ccc(C2C(C=Nc3c(C)n(C)n(-c4ccccc4)c3=O)=C(c3ccccc3)Oc3ccccc32)cc1 (stereo not given),-11*,-11,-24%*,i,i,KCNQ2 patch conf=i
Cc1cc(-c2nnc(-c3ccccc3)c(-c3ccccc3)n2)c(C)o1,-9.9*,-9.9,i,i,i,
O=C(CCN1CCCC1Cc1ccccc1)c1ccc2c(c1)OCCO2 (stereo not given),-7.9*,-7.9,-35%*,-30%*,-24%*,KCNQ2 patch conf=+
O=C(NCC(c1cccs1)N1CCOCC1)c1ccc(Cl)s1 (stereo not given),-9.7*,-9.7,i,i,i,
Cc1ccc(NC(=O)CSCC(=O)Nc2ccccc2C(=O)N2CCCCC2)cc1,i,0.38,/,/,/,
CN(C)CCNC(=O)/C(=C/c1ccc(-c2ccc(Cl)cc2Cl)o1)NC(=O)c1ccccc1,-9.5*,-9.5,-39%*,-35%*,-33%*,
SMILES,KCNQ2 inh,KCNQ2 pot,KCNQ2 block conf,KCNQ1 spec,CHO parental ctr,others
CC(c1ccco1)N(C(=O)c1ccccc1F)c1ccccn1 (stereo not given),i,0.26,/,/,/,
Cc1ccc(-c2cc(C(=O)Nc3ccccc3C)c3ccccc3n2)o1,-10*,-10,-40%*,i,i,KCNQ2 patch conf=+
O=C(COC(=O)c1ccc(O)cc1)Nc1ccccc1,i,1.4,/,/,/,
CC1OC(O[C@H]2CC[C@]3(C)C4C=C[C@]56OC[C@@]7(CC[C@@H](C)[C@H](C)C75)[C@H](O)C[C@@]6(C)[C@]4(C)CC[C@H]3C2(C)C)C(OC2OC(CO)C(O)C(O)C2OC2OCC(O)C(O)C2O)C(O)C1O (stereo not given in full),i,/,/,/,/,
Cc1cc(C)cc(OCC(=O)Nc2ccccc2N2CCCCC2)c1,i,/,/,/,/,
CCOc1ccc(S(=O)(=O)N2CCN(S(=O)(=O)c3ccc(C)c(C)c3)CC2)cc1,i,0.07,/,/,/,
COc1ccc(Br)cc1C(=O)Nc1ccccc1-c1ccccc1,-9.3*,-9.3,-15%*,i,i,KCNQ2 patch conf=i
